# In PubChem BioAssay (NCI):
# Several values for one entry are separate records, joined by “and”; a condition that tells them apart may be missing. Identical values can stand only once. The panel holds about 83,000 compounds, 20% with a hit somewhere; the sample as a whole holds those more often.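 96-well plates, one dose, 48 hours. Percent growth reported; active if below 10.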 A number with no mark means an inactive call. Activity calls are given as the source filed them.
# Test system: MDA-MB-468 breast
# Test: NCI-60 one-dose screen, 48 h (100 = growth as untreated, 0 = no growth, -100 = all killed)
# Details: 10 µM unless noted
row,Compound,growth
1,O=C1C=C(C(O)c2ccc(O)cc2)C(=O)c2ccccc21 (stereo not given),111%
2,COc1ccc([C@@H]2[C@@H](Cl)C(=O)N2c2cc(OC)c(OC)c(OC)c2)cc1C,18.9%
3,CN(C)c1ccc2nc3ccc(=O)cc-3sc2c1,15% and 29.5%
4,CCCCCCC(CC#N)(CCC)CCCC (stereo not given),101%
5,CC[C@H](C)[C@@H]1NC(=O)[C@H]([C@@H](C)O)NC(=O)C(Cc2ccccc2)NC(=O)[C@@H]2CCCN2C(=O)C(C(C)C)NC(=O)C(Cc2ccccc2)NC(=O)CNC(=O)[C@@H]2CCCN2C1=O (stereo not given in full),53%
6,C1CCN(c2nc(N3CCCCC3)nc(N3CCOCC3)n2)CC1,107%
7,CCNC(=O)c1[nH]cc(-c2ccc(OC)cc2)c1-c1cc(OC)cc(OC)c1,76.2%
8,O=C1/C(=C\c2cccn2C(=O)c2ccccc2)c2ccccc2N1c1c(Cl)cccc1Cl,46.8%
9,CC(C)=CCC[C@](C)(O)C1CC[C@]2(C)[C@@H]1CC[C@@H]1[C@@]3(C)CC/C(=N\OCCC#N)C(C)(C)[C@@H]3CC[C@]12C (stereo not given in full),83.2%
10,COc1ccc(-c2[nH]nc(N)c2-c2cc(OC)c(OC)c(OC)c2)cc1,34%
11,Cn1c(/C(C#N)=C/c2ccc3ccccc3c2)cc2ccccc21,-3.16% (active)
12,Cc1ccc(NC(=O)CN2CCOCC2)cc1Cl,99.1%
13,Cc1ccc(O)c(NC(=O)c2cccc(Nc3ccnc(C(F)(F)F)c3)c2)c1,46%
14,COc1cc([C@H]2OC[C@H]3[C@@H]2CO[C@@H]3c2ccc(O)c(OC)c2)ccc1O,100%
15,CN(C[C@H]1Cc2c(cccc2N2CCN(Cc3ccccn3)CC2)CN1)[C@H]1CCCc2cccnc21,63.4%
16,CS(=O)(=O)c1nccc(-c2c(-c3cccc(OCCN4CCOCC4)c3)nc3sccn23)n1,37.6%
17,COc1ccc(-c2nc(/C=C3\SC(=NCc4ccccc4)NC3=O)c3ccccn23)cc1,-56.9% (active)
18,COC(=O)[C@]12CCC(C)(C)C[C@H]1C1=CC[C@@H]3[C@@]4(C)C/C(=C/c5cccnc5)C(=O)C(C)(C)[C@@H]4CC[C@@]3(C)[C@]1(C)CC2,-22.5% [100 µM] (active)
19,COc1ccccc1/C=C/C(=O)CCC(=O)O,124%
20,CCOc1cccc(/C=N/NC(=O)c2cccc(Nc3ccnc(C(F)(F)F)c3)c2)c1O,31.4%

row,Compound,growth
1,Nc1nc2c(c3ncccc13)C(c1ccccc1)Cc1ncccc1-2 (stereo not given),55.8%
2,CCNC(=O)N1CCc2cc(OC)c(OCCc3ccc(OC)cc3)cc2C1c1ccc(OC)cc1C (stereo not given),12.6%
3,CC/C=C\C[C@@H]1C/C=C2/C(=O)C=C[C@H]2C/C=C\CCCC(=O)O1,-63.3% (active)
4,O=C(Cc1ccc(/C=C/C(=O)c2ncc[nH]2)cc1)Nc1ccc(F)cc1,4.59% (active)
5,Cn1cc(-c2nc(-c3c[nH]c4c(Cl)nccc34)cs2)c2cc(Br)ccc21,19.9%
6,COc1nc(/C=C\Nc2ccc3c(c2)OCCOCCOCCOCCO3)nc(OC)n1,108%
7,CC(C)CCNCC(O)Cn1c2ccccc2c2ccccc21 (stereo not given),2.41% (active)
8,c1nc(SC2=NCCN2)c2[nH]cnc2n1,14.7%
9,CCCCCCCCCCCCCCCCN(CC)CC,-85.3% (active)
10,Cc1cc(C)c2nc(Nc3nc(C)c(C)c(=O)[nH]3)nc(C)c2c1,-35.8% (active)
11,COc1ccc(NNS(=O)(=O)O)cc1,99.3%
12,S=c1[nH]c2cc(Cl)ccc2o1,99%
13,COc1ccccc1/C=C/C(=O)/C=C/c1ccccc1OC,-61.8% (active) and -11.8% (active)
14,O=C(c1ccccc1)C(CN1CCOCC1)c1ccccc1 (stereo not given),-68.7% (active)
15,CN1CCN(c2ccc(Nc3nc(NCCNS(=O)(=O)c4ccccc4)c4sccc4n3)cc2)CC1,90.5%
16,CCOC(=O)CSc1c([N+](=O)[O-])ncn1C,91.1%
17,C=C(C)[C@@H]1CC[C@]2(C(=O)O)CC[C@]3(C)[C@H](CC[C@@H]4[C@@]5(C)C/C(=C/c6ccc(OC)cc6)C(=O)C(C)(C)[C@@H]5CC[C@]43C)[C@@H]12,0.722% (active)
18,Oc1ccc(Cl)cc1Sc1cc(Cl)ccc1O,22%
19,C#Cc1nc(C2=C(C)/C(=N/OCc3ccccc3)CC2)cs1,54.5%
20,Fc1c[c-]c(-c2ccccn2)c(F)c1.Fc1c[c-]c(-c2ccccn2)c(F)c1.[Cl][Pt+].[Cl][Pt+].c1ccc([PH+](C[PH+](c2ccccc2)c2ccccc2)c2ccccc2)cc1,-2.28% (active)
